These entries were drawn from the full list.
IDE exosite inh – exo-site inhibitors of human IDE, primary screen, biochemical, fluorescence anisotropy, probe displacement; Insulin-degrading enzyme (Homo sapiens), P14735; 17,000 compounds, 6.3% hits; purified IDE, FL-6b probe fluorescence polarization; stronger effect = lower value; z-score at 20 µM; AID 1259349, 2017;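 active = z-score of -3 or lower, meaning strong loss of probe binding signal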;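 also: His-tagged human IDE residues 42-1019 made in E. coli with 30 nM FL-6b probe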
Numbers without * were called inactive.

SMILES | IDE exosite inh
C/C=C/c1ccc([C@@H]2[C@H](CO)N3CCCCN(S(=O)(=O)c4ccc(OC)cc4)C[C@@H]23)cc1 | 1.5
COc1ccc(NC(=O)N2CC(=O)N3[C@H](CO)[C@@H](c4ccc(C#CCC5CCCC5)cc4)[C@@H]3C2)cc1 | 2.8
O=C([C@H]1[C@H](CO)[C@H]2Cn3c(ccc(-c4ccc(F)cc4)c3=O)[C@H]2N1Cc1cocn1)N1CCCCC1 | 0.42
CN(C)CC(=O)N1[C@H](C#N)[C@@H](c2ccc(-c3ccccc3F)cc2)[C@H]1CO | 0.21
O=C(Nc1ccccc1F)N1CCCCN2[C@H](CO)[C@H](c3ccc(C4=CCCC4)cc3)[C@H]2C1 | 2.1
CCC(=O)N1[C@@H]2c3ccc(-c4ccccc4OC)c(=O)n3C[C@@H]2[C@@H](CO)[C@@H]1C(=O)NCCCN(C)C | -0.61
Cc1cccc(-c2ccc([C@H]3[C@H]4CN(S(=O)(=O)c5cn(C)cn5)CCCCN4[C@H]3CO)cc2)c1 | 1.4
CC(C)C#Cc1ccc([C@@H]2[C@@H](CO)N3C(=O)CN(C(=O)c4ccccn4)C[C@@H]23)cc1 | 0.71
CCCC(=O)N1CC2(C1)CN(Cc1cccnc1)[C@H](CO)c1[nH]c3cc(OC)ccc3c12 | -3.1*
CN(C)C(=O)c1ccc(-c2ccc([C@@H]3[C@@H](CO)N4CCCCN(CCC(F)(F)F)C[C@H]34)cc2)cc1 | 1.2
CC(C)C#Cc1ccc([C@H]2[C@@H](CO)N3C(=O)CN(S(=O)(=O)c4ccccc4)C[C@@H]23)cc1 | 0.27
CC(C)CC#Cc1ccc([C@@H]2[C@@H](CO)N3CCCCN(C(=O)NC4CCCC4)C[C@@H]23)cc1 | 1.8
COc1cccc(-c2ccc([C@@H]3[C@@H](CO)N4CCCCN(Cc5cncnc5)C[C@H]34)cc2)c1 | 0.32
COc1ccccc1NC(=O)N1CCCCN2[C@H](C1)[C@H](c1ccc(-c3ccc(C)cc3)cc1)[C@@H]2CO | 1.2
